Measured values reported in the supplement of paper PMC6555819.

Key:
Assay in all cases: PBM binding z-score (relative to random genomic background probes); higher = stronger binding; sequences stand for … in GC…GCGATTGACAGCGTAGAATGAAGG
[1] = test system: FXR:RXRa (NR concentration 270 nM, RXRa partner concentration 90 nM)
Procedure, shortened: (§1)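 Custom Agilent 4×180K protein-binding microarrays carried double-stranded probes. Their 34-nt variable regions held direct-repeat seeds, single-nucleotide variants, half-site ablations and random human genomic background sequences. Arrays were incubated 1 h with ligand-free nuclear receptor dimers in PBS pH 7.4, 2% milk, 0.02% Triton X-100, 1 mM DTT, 0.2 mg/mL BSA and 0.4 mg/ml salmon testes DNA. Antibodies against each partner (one per run) detected binding, and scanned fluorescence was regression-normalized. Binding z-scores use random background probes as reference.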

[2] = test system: LXRa:RXRa (NR concentration 270 nM, RXRa partner concentration 90 nM)
Procedure, shortened: as §1

[3] = test system: LXRa homodimer (NR concentration 270 nM)
Procedure, shortened: as §1

[4] = test system: LXRb:RXRa (NR concentration 270 nM, RXRa partner concentration 90 nM)
Procedure, shortened: as §1

[5] = test system: LXRb homodimer (NR concentration 270 nM)
Procedure, shortened: as §1

[6] = test system: PPARa:RXRa (NR concentration 270 nM, RXRa partner concentration 90 nM)
Procedure, shortened: as §1

[7] = test system: PPARg:RXRa (NR concentration 180 nM, RXRa partner concentration 90 nM)
Procedure, shortened: as §1

[8] = test system: PPARg:RXRa 270nM:90nM, anti-RXR (NR concentration 270 nM, RXRa partner concentration 90 nM)
Procedure, shortened: as §1

[9] = test system: PPARg:RXRa 30nM:10nM, anti-RXR (NR concentration 30 nM, RXRa partner concentration 10 nM)
Procedure, shortened: as §1

[10] = test system: PPARg:RXRa 90nM:30nM, anti-RXR (NR concentration 90 nM, RXRa partner concentration 30 nM)
Procedure, shortened: as §1

[11] = test system: PPARg:RXRa DBDmut IVT, anti-RXR (DBD mutation: RXRa K156A/R161A, NR concentration 270 nM, RXRa partner concentration 90 nM)
Procedure, shortened: as §1

[12] = test system: PPARg:RXRa IVT, anti-PPARg (NR concentration 270 nM, RXRa partner concentration 90 nM)
Procedure, shortened: as §1

[13] = test system: PPARg DBDmut:RXRa IVT, anti-PPARg (DBD mutation: PPARg1 K132A/R137A, NR concentration 270 nM, RXRa partner concentration 90 nM)
Procedure, shortened: as §1

[14] = test system: PPARg DBDmut IVT, anti-PPARg (DBD mutation: PPARg1 K132A/R137A, NR concentration 270 nM)
Procedure, shortened: as §1

[15] = test system: PPARg homodimer (NR concentration 180 nM)
Procedure, shortened: as §1

[16] = test system: PXR:RXRa (NR concentration 270 nM, RXRa partner concentration 90 nM)
Procedure, shortened: as §1

[17] = test system: PXR homodimer (NR concentration 270 nM)
Procedure, shortened: as §1

[18] = test system: RARa:RXR (NR concentration 270 nM, RXRa partner concentration 90 nM)
Procedure, shortened: as §1

[19] = test system: RARa homodimer (NR concentration 270 nM)
Procedure, shortened: as §1

[20] = test system: RARb:RXRa (NR concentration 270 nM, RXRa partner concentration 90 nM)
Procedure, shortened: as §1

Sequence	PBM binding z-score [1]	PBM binding z-score [2]	PBM binding z-score [3]	PBM binding z-score [4]	PBM binding z-score [5]	PBM binding z-score [6]	PBM binding z-score [7]	PBM binding z-score [8]	PBM binding z-score [9]	PBM binding z-score [10]	PBM binding z-score [11]	PBM binding z-score [12]	PBM binding z-score [13]	PBM binding z-score [14]	PBM binding z-score [15]	PBM binding z-score [16]	PBM binding z-score [17]	PBM binding z-score [18]	PBM binding z-score [19]	PBM binding z-score [20]
CCGCCTGGGGCAAGGTTACCATAACGCACAGCCA	0.284	0.783	-0.315	0.56	-1.07	1.21	0.654	0.637	-0.339	0.253	-0.567	0.525	-0.637	-1.46	0.471	0.34	-0.119	0.916	-0.239	1.61
TCATATAGGTAATGCAGGTGAAAGTCGGCATCTA	0.698	0.973	0.228	0.199	-0.224	2.23	1.65	2.58	3.86	2.86	4.18	4.3	0.872	1.17	0.782	0.415	0.211	0.602	0.52	0.41
CAGCCTAGGTCAGGGCCAGTCTAGGAGGAACGTT	1.43	0.988	-0.566	0.24	-1.33	2	0.484	0.9	-0.591	0.125	1.23	1.44	-1.02	-1.49	0.16	0.386	-0.83	1.06	-0.6	3.28
CCGACTGGGGCAGAAAGGTTTCCATACCATCCGG	-0.743	-0.804	-0.629	-1.01	-1.31	-0.642	0.629	0.229	-0.72	-0.258	1.64	0.908	-1.84	-1.79	-0.677	-0.755	-0.948	-0.82	-1.09	0.352
CCGACTGGGGCATAAGGTTCCCATAAGCCAGCCC	-0.429	-0.436	-0.915	-0.62	-1.28	0.156	0.836	1.45	-0.116	1.19	1.82	2	-1.14	-1.53	-0.0208	-0.582	-0.205	-0.563	0.262	0.252
CCTCGAAGGACAACAGGAGGTCAGAGCTGCCAGA	0.962	1.97	1.73	1.5	-0.405	2.05	0.581	0.229	-0.343	-0.119	-0.42	0.185	-0.412	-0.537	1.76	1.94	0.545	2.37	0.491	3.06
AGAATGATGTTATACGTAGATCAGGGAAGAAAGT	-0.301	-0.398	-0.0367	-0.288	-0.0572	-0.192	0.88	-0.156	0.198	-0.0681	-0.521	-0.0838	1.57	1.74	-0.218	-0.0656	0.403	-0.276	-0.0154	-0.18
